Measured values from the supplement of paper PMC11001985.
Unmarked numbers belong to inactive results.

compound: C#CCNC(=O)CCSSCCC(=O)NCCc1ccc(C=O)c(C=O)c1; assay: lysine labeling ratio R10:1 (500 µM / 50 µM probe), SILAC-ABPP in living cells; higher = lower intrinsic lysine reactivity toward the probe, active = 2 or less; conditions: HeLa; probe concentrations 500 vs 50 µM
Outline: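 An alkyne-tagged lysine probe with a disulfide linker labelled living HeLa cells in PBS at room temperature at either 50 µM or 500 µM, using SILAC light and heavy cells in forward and reverse label swaps. Lysates were mixed, clicked to biotin-azide, trypsin-digested, enriched on neutravidin, DTT-released, alkylated and measured by LC-MS/MS on a TIMS-TOF Pro. Each lysine's R is the filtered median high-probe/low-probe MS1 peptide ratio, combined as the median over forward and reverse replicates, with 20 as the upper limit.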

Sequence of UniProt Q9NYQ7 (Q9NYQ7 whole entry): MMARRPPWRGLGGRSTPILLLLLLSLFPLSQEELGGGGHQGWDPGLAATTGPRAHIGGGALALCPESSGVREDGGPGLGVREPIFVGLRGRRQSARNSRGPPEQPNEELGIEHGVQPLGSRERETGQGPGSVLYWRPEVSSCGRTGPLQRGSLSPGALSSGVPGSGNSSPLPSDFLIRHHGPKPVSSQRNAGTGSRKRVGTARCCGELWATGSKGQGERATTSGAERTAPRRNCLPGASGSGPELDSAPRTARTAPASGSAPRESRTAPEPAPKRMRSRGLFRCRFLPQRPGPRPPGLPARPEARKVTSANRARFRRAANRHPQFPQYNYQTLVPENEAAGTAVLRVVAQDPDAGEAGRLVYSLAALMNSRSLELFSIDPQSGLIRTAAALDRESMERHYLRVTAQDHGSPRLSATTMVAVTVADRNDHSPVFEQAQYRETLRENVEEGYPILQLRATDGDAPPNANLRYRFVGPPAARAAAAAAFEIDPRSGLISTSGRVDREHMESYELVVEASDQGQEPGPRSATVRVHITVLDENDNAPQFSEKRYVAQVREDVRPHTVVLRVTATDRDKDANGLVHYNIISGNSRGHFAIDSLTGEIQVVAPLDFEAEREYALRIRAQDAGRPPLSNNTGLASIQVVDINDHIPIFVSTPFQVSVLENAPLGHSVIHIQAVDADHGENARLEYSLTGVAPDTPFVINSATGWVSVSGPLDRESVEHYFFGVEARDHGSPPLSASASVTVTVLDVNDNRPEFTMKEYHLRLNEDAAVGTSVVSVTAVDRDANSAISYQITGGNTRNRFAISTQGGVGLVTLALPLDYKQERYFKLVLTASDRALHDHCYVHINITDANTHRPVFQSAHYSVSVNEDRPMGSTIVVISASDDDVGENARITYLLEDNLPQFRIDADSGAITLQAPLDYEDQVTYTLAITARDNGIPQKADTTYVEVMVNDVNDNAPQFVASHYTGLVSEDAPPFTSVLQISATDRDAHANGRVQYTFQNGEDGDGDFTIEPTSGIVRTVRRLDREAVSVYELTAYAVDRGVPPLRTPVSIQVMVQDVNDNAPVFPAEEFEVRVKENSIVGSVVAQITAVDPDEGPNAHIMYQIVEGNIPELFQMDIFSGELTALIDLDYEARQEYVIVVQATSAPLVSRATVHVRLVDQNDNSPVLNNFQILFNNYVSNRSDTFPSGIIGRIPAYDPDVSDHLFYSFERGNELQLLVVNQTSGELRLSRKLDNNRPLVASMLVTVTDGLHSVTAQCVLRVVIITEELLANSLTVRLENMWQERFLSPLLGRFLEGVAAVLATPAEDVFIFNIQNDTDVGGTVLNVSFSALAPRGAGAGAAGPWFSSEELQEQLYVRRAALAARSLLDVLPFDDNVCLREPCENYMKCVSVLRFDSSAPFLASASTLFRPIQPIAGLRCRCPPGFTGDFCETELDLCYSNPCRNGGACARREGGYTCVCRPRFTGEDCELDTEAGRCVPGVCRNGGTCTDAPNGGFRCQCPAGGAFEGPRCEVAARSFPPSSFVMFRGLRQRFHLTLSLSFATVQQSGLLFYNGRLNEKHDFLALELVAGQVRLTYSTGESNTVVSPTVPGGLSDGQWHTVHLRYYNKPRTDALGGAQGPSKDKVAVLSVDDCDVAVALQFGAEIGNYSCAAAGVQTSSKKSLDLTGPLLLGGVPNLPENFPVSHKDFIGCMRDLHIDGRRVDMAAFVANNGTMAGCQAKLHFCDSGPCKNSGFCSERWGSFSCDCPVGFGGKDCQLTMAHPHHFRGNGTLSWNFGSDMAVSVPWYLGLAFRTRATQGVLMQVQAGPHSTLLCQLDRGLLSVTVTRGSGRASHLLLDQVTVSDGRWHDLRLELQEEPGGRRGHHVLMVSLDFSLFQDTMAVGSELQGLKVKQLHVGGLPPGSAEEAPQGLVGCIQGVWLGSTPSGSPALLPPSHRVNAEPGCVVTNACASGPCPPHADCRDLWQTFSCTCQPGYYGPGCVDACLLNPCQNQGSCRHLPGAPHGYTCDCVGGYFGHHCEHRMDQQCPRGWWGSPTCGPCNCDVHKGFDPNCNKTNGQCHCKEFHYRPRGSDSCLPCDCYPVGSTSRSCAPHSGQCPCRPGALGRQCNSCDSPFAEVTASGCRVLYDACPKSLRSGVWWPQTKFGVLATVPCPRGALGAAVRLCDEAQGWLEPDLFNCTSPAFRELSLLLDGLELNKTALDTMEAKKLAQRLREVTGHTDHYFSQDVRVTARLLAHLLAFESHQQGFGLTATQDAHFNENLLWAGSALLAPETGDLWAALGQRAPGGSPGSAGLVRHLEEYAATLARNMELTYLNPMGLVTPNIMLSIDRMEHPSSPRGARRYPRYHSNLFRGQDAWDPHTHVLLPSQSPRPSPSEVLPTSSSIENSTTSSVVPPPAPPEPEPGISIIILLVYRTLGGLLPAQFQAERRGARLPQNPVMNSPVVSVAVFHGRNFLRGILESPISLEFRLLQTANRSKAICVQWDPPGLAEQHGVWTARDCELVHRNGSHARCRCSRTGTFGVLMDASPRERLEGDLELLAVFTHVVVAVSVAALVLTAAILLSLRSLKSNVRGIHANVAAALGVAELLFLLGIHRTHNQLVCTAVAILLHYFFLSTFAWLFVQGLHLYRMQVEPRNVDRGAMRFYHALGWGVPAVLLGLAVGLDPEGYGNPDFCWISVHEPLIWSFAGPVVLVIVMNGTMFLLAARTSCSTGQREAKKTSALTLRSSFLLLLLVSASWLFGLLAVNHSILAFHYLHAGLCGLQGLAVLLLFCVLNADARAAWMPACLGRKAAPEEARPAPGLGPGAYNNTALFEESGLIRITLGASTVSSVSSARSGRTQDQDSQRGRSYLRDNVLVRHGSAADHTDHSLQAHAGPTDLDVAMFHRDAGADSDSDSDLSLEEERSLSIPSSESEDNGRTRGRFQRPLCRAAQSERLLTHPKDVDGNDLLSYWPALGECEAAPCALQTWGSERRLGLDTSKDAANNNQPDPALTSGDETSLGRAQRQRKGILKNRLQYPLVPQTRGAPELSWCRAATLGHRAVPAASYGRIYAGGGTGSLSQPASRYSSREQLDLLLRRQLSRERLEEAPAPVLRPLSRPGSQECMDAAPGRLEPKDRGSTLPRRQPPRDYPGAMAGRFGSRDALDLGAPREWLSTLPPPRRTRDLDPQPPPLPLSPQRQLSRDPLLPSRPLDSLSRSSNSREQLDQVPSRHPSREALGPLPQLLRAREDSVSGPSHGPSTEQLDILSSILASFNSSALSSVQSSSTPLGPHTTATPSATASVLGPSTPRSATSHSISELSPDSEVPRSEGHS
Sequence of UniProt Q6ZMR3 (Q6ZMR3 whole entry): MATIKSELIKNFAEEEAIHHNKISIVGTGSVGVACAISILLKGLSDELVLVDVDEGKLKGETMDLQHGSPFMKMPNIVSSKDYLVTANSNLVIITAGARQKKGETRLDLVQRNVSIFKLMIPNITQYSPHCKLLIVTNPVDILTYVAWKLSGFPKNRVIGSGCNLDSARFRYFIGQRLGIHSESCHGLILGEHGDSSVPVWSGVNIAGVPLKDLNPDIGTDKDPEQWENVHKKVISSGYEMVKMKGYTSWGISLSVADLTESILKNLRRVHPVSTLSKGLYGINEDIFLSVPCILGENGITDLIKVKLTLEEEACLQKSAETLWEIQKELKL
Sequence of UniProt Q00839 (Q00839 whole entry): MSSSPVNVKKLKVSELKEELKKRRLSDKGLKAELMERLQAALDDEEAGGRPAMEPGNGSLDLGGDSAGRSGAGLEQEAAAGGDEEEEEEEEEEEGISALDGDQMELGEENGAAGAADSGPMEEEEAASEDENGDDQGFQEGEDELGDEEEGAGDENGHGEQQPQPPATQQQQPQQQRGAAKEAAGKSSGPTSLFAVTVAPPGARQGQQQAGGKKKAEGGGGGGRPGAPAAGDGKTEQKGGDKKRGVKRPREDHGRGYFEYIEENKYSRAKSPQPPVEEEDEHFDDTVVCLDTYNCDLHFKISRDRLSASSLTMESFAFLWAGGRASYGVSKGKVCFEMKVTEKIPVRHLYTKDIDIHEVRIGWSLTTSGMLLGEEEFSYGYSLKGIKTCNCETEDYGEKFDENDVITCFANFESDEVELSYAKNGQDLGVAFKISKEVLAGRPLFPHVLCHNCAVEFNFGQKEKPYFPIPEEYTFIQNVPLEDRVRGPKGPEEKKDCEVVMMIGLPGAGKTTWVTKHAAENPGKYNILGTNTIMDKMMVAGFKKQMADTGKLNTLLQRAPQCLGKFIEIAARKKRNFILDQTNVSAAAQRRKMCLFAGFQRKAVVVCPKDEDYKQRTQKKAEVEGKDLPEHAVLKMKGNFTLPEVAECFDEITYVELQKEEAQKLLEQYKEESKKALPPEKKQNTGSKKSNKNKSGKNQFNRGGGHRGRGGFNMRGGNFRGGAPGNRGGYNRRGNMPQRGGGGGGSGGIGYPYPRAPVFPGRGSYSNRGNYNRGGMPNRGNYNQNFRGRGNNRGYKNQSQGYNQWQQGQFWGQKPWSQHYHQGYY
Sequence of UniProt P67809 (P67809 whole entry): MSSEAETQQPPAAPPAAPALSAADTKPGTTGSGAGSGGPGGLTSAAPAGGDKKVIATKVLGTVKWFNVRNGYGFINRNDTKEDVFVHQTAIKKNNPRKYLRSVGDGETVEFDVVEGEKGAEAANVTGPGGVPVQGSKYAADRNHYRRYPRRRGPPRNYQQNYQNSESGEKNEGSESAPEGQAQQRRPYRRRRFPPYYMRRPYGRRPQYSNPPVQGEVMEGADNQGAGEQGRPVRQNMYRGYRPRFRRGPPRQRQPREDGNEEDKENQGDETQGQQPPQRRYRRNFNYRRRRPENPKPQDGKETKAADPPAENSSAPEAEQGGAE

Target	lysine labeling ratio R10:1
UniProt Q15149 (lysine site: K2078)	2.58
UniProt Q9NYQ7 (lysine site: K548)	1.02 (active)
YBX1 (lysine site: K170) (UniProt P67809)	9.44
RPL3 (lysine site: K229) (UniProt P39023)	1.36 (active)
PTGFRN (lysine site: K752) (UniProt Q9P2B2)	3.57
RPL34 (lysine site: K19) (UniProt P49207)	2.71
GSN (lysine site: K239) (UniProt P06396)	4.08
ITGB1 (lysine site: K551) (UniProt P05556)	5.51
PLXNA1 (lysine site: K868) (UniProt Q9UIW2)	1.37 (active)
SEMA3C (lysine site: K40) (UniProt Q99985)	3.38
HNRNPU (lysine site: K592) (UniProt Q00839)	2.21
UniProt P05787 (lysine site: K464)	5.11
L1CAM (lysine site: K180) (UniProt P32004)	1.59 (active)
UniProt P49591 (lysine site: K12)	0.947 (active)
UniProt Q6ZMR3 (lysine site: K155)	2.54
SERPINH1 (lysine site: K160) (UniProt P50454)	2.81
ROBO1 (lysine site: K490) (UniProt Q9Y6N7)	2.81
